Screening data from PubChem.
Hits are enriched below; roughly 4.9% of the tested compounds scored in any of these assays.
NLRP3 yeast inh: blocks the NALP3 inflammasome reconstituted in yeast | Yeast reconstituted NLRP3/ASC/caspase-1, beta-gal luminescence, 24 h | inhibition, % at 10 µM | 330,000 tested, 0.39% active | AID 2825;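 active = inhibition of 50% or more; inactive = inhibition below 50%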;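 also: plate controls were induced DMSO wells for no effect and uninduced yeast grown without galactose for full effect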
tim10-1 inh: inhibits growth of tim10-1 mutant yeast; S. cerevisiae tim10-1 ts strain growth, BacTiter-Glo, 24 h; 330,000 tested, 2.2% active; inhibition, % at 20 µM; AID 463190;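 active = inhibition of at least 40%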;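 also: mutant grown at 25 °C; 0% = DMSO wells with yeast and 100% = wells holding no yeast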
SKKanGAS inh: inhibitors of SKKanGAS S. pyogenes growth in kanamycin (SK-promoter or general growth effect) | BacTiter-Glo, 6 h | inhibition, % at 7.5 µM | 300,000 tested, 1.3% active;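 active = mean replicate score, as percent of positive control median, at least 50; inconclusive = mean below 50 but one replicate at or above 50; inactive = mean and every replicate below 50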;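 also: strain carries kanamycin resistance gene driven by streptokinase promoter and grows in 40 µg/ml kanamycin; loss of luminescence reflects streptokinase promoter inhibition or plain growth inhibition; 0% = median of DMSO wells and 100% = positive control at its reference dose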
tim23-1 inh: inhibits growth of tim23-1 mutant yeast. inhibition, % at 20 µM. S. cerevisiae tim23-1 growth, BacTiter-Glo luminescence, 24 h. 330,000 tested, 1.3% active. AID 463212;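 active = growth inhibition of the mutant yeast at or above 50%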;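 also: temperature-sensitive mutant grown at 25 °C; plate controls were DMSO-treated mutant yeast for no effect and medium wells lacking yeast for full effect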
NALP1 yeast inh: inhibitors of NALP1 inflammasome in yeast; 280,000 tested, 0.61% active; inhibition, % at 10 µM; AID 2071; S. cerevisiae NALP1/ASC/caspase-1 growth, X-gal OD620, 72 h; in the data active = inhibition mostly above about 24%, no sharp cut-off; inactive = mostly below about 32%
TIM10 inh: inhibits growth of TIM10 yeast strain | S. cerevisiae TIM10 strain growth, BacTiter-Glo luminescence, 24 h | inhibition, % at 10 µM | 330,000 tested, 1.4% active | AID 463195;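 active = inhibition of 40% or more at the single tested concentration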;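 also: wild-type TIM10 isogenic control strain grown at permissive 25 °C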
tim23-1 confirm: tim23-1 yeast growth inhibition, confirmed; shares compounds with tim23-1 inh; S. cerevisiae tim23-1 growth, BacTiter-Glo luminescence, 24 h; inhibition, % at 20 µM; 4,400 tested, 83% active;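 active = inhibition above about 39% in either of two replicate wells at 20 µM, limit read from the data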;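 also: temperature-sensitive tim23-1 mutant grown at 25 °C; 0% = DMSO wells with yeast and 100% = medium wells without yeast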
The depositor's hits bear a star; ? = inconclusive; . = no result given.

SMILES	NLRP3 yeast inh	tim10-1 inh	SKKanGAS inh	tim23-1 inh	NALP1 yeast inh	TIM10 inh	tim23-1 confirm
O=C(CSc1nc(C(F)(F)F)cc(=O)[nH]1)N1CCC(Cc2ccccc2)CC1	15.7	7.5	7.3	6.3	.	3.0	.
COc1ccc(CCN(/C=C2\Sc3ccccc3C2=O)C(C)=O)cc1OC	0.9	14.9	-0.9	50.4*	2.3	20.9	51.9*
CCN(CC)c1nc2ccccc2n(Cc2cccc(OC)c2)c1=O	3.0	-2.6	23.2	13.6	22.9	-2.0	.
Cc1cc(C(=O)NC2CCCc3c2cnn3-c2cccc(C)c2C)n(C)n1 (configuration not stated)	15.2	-8.6	-5.5	2.3	-3.4	1.3	.
COc1ccc(C2/C=C\CN(C(=O)c3ccccc3)CC(=O)N2Cc2cccc(F)c2)cc1 (configuration not stated)	.	30.1	.	58.8*	.	16.1	42.2*
O=C(NC(=S)NCc1ccccc1)c1ccc2c(c1)OCO2	6.4	13.6	-6.7	50.1*	28.0	11.4	42.7*
CN(C)S(=O)(=O)c1ccc(C(=O)OCn2nnc3ccccc3c2=O)cc1	9.1	5.0	-3.0	53.9*	22.3	-11.0	31.9
CSc1nc(-c2ccccc2)nc(N2CCCC2)c1C(C)=O	-6.0	26.7	-7.3	35.2	4.1	20.5	.
CC(C)Sc1cc(N2CCOCC2)nc(-c2ccccc2)n1	14.8	-7.2	-4.0	22.8	33.1	8.1	.
Cc1ccc(NC(=O)c2cc(S(=O)(=O)NCCc3ccccc3)ccc2F)cc1Cl	21.4	31.6	42.6	39.6	20.4	33.2	.
Cc1ccc(C)c(NC(=O)c2cc([N+](=O)[O-])cc([N+](=O)[O-])c2)c1	12.7	29.2	-2.7	55.1*	-2.4	18.5	51.3*
CN(C(=O)COC(=O)CSc1ccc([N+](=O)[O-])cc1)C1CCS(=O)(=O)C1 (configuration not stated)	18.5	-12.9	-1.8	-10.8	.	-6.1	.
CC(C)(C)OC(=O)C[C@H]1C/C=C\C[C@H](CC(=O)N(CCO)Cc2ccccc2)C(=O)N[C@@H](c2ccccc2)COC1=O	7.4	8.1	.	3.9	.	-2.6	.
Cc1ccc(C2=Nc3ccccc3N(C(=O)c3ccccc3)C(C)C2)cc1 (configuration not stated)	8.3	38.6	-19.2	51.5*	17.2	33.1	40.6*
Cc1nc2ccc(S(=O)(=O)Nc3cc(-c4nc5cccnc5s4)ccc3C)cc2s1	9.3	36.5	38.2	60.3*	26.5	4.2	55.0*
Cc1ccc2[nH]c3c(c2c1)CN(C(=O)CN1CCN(c2cccc(C)c2C)CC1)CC3	9.9	10.9	19.3	60.1*	15.8	28.5	39.0
Cc1cc2cc(CNC(=O)c3ccc(C)c([N+](=O)[O-])c3)ccc2[nH]1	46.9	38.2	4.0	61.8*	18.1	8.5	56.5*
CC(C)c1nc(SCc2ccccn2)c2c(=O)n(C)c(=O)n(C)c2n1	25.9	15.0	-1.3	50.3*	.	8.4	48.5*
N#Cc1nc(-c2cccs2)oc1NCc1ccccc1	17.5	28.9	5.0	42.3	11.1	17.3	.
O=C1CC(c2cccc(Br)c2)c2cc3c(cc2N1)CCC3 (configuration not stated)	15.6	37.5	2.8	57.9*	19.6	8.2	51.9*
COc1cccc([C@@H]2CC=C(C(=O)O)[C@H](c3cccc(Cl)c3)N2S(=O)(=O)c2ccc(C)cc2)c1	10.2	19.9	.	13.6	.	10.4	.
Cn1c(=O)c2c(nc(N/N=C/c3cccs3)n2Cc2ccccc2)n(C)c1=O	16.1	-5.7	7.0	0.0	25.6	3.3	.
O=C(c1ccc(-c2nc3ccccc3s2)s1)N1CCOCC1	12.9	4.4	-0.6	53.3*	25.4	14.9	43.9*
CC(C)c1ccc(NC(=O)C(c2ccccc2)N2CCC3(CC2)OCCO3)cc1 (configuration not stated)	1.5	34.7	-0.7	52.1*	15.2	37.6	50.2*
Cc1ccc(-n2ncc3c2CCCC3NC(=O)CCc2c(C)noc2C)cc1C (configuration not stated)	15.6	6.8	7.7	9.4	-1.7	-2.9	.
SMILES	NLRP3 yeast inh	tim10-1 inh	SKKanGAS inh	tim23-1 inh	NALP1 yeast inh	TIM10 inh	tim23-1 confirm
COc1ccc2cc(C(=O)N3CCN(c4ccccc4OC)CC3)[nH]c2c1	8.2	31.7	1.6	58.5*	4.4	32.7	53.0*
COc1cc(NC(=O)c2cc3sccc3n2C)cc(OC)c1	28.9	32.4	-3.3	53.0*	9.4	31.3	43.5*
COc1cccc(CNC(=S)Nc2cc(C)cc(C)c2)c1	-18.1	30.2	-8.8	5.2	4.4	-9.6	.
CCCCCCCNC(=O)C1(CC2CC(c3ccc(Cl)cc3)=NO2)CCNCC1 (configuration not stated)	-2.2	16.5	11.9	18.7	10.1	3.2	.
Brc1ccc2oc(-c3ccn[nH]3)cc2c1	21.4	34.0	3.2	65.4*	24.0	16.7	48.2*
O=C(NCc1ccccc1Cl)c1ccc(S(=O)(=O)NCc2ccco2)cc1	40.1	4.4	.	25.6	.	4.9	.
CC12CC3(C)CC(C)(C1)CC(C(=O)NC1=NCCS1)(C2)C3	24.3	39.8	84.4*	52.3*	.	33.5	40.2*
COc1ccc(CN(CC(O)COCc2ccccc2)S(=O)(=O)c2ccccc2Br)cc1OC (configuration not stated)	.	25.1	.	50.0*	.	3.7	36.0*
CC1CCCc2sc3nc(NCc4ccco4)n4ncnc4c3c21 (configuration not stated)	23.6	33.1	.	50.5*	-0.5	18.3	48.7*
O=S(=O)(c1cccc(C(F)(F)F)c1)N1CCN(C(=S)NCc2ccco2)CC1	9.7	15.2	-5.4	21.8	30.1	-1.1	.
O=c1c2ccc([N+](=O)[O-])cc2ncn1CCOc1ccc(Cl)cc1	15.5	6.5	4.9	62.2*	-5.4	39.1	64.7*
CC(=O)Nc1sc2c(c1C#N)CCCC2	-12.1	15.2	-14.4	8.5	.	-4.6	.
COc1ccc(C2/C=C\CN(CC(C)C)CC(=O)N2Cc2cccc(F)c2)cc1 (configuration not stated)	.	20.4	.	50.4*	.	9.6	39.1*
Cc1ccc(OCCN2C(=O)C(=O)c3cc(C)ccc32)cc1	7.4	17.1	5.7	56.6*	-3.0	21.7	53.4*
Clc1ccc(N2N=C(c3cccs3)CC2c2ccco2)cc1 (configuration not stated)	8.5	10.8	-2.9	18.3	7.1	9.0	.
CCN(C(=O)COC(=O)CCC(=O)c1ccccc1)c1c(N)n(Cc2ccccc2)c(=O)[nH]c1=O	-4.1	1.0	.	-10.6	.	8.7	.
COc1cccc(CN2CC(C(=O)NC3CCC(O)CC3)CCC2=O)c1 (configuration not stated)	-1.9	-4.1	-2.5	2.2	3.7	4.2	.
COc1ccc(NC(=O)C(=S)NC2CCCCC2)cc1	22.9	17.4	-3.6	36.6	-24.0	11.3	.
